# Screens (PubChem)
# PINK1 modulator: PINK1 expression modulation; Potency, µM (series often up to 76.6 µM), inactives show top-dose activation (PINK1 increase), hits mostly activators; PINK1 immunofluorescence, high-content cytometry, 24 h; actives 0.2% (n = 410,000); active = well fitted activation curve with a large enough effect; inconclusive = small, poorly fitted or top-dose-only effect; cell line not stated here; note: % of control where 0% means no effect; nearly all actives have a fitted effect of over 65% in size
#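 A stable cell line was treated with compounds at 5 concentrations for 24 hours, with CCCP as control. PINK1 levels and mitochondrial localization were measured by immunofluorescence with mitochondrial, cell and nuclear markers after fixation, read by laser-scanning cytometry.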
# SW480 rerep: induces DNA re-replication in SW480 colon adenocarcinoma cells; SW480 DNA re-replication, Hoechst DNA content imaging, 48 h; Potency, µM (top dose mostly 46.1 µM), without a hit: at the top dose re-replication activation, hits mostly activators; actives 1.8% (n = 340,000); AID 624297; note: % of control where 0% means no effect; nearly all actives have a fitted effect of over 55% in size
#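 DNA re-replication was detected as more nuclei of elevated Hoechst intensity after 48 hr exposure to compound (23 nL pinned per well of 250 cells).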
# MCF10A rereplic: DNA re-replication induction in MCF 10a cells. MCF 10A DNA re-replication, Hoechst nuclear intensity, 48 h. Potency, µM (doses to about 46.1 µM), for inactives: at the top dose activity, positive = re-replication, actives largely listed as activators. actives 2.9% (n = 350,000). AID 624296; note: % of control where 0% means no effect; nearly all actives have a fitted effect of over 50% in size
# KB-3-1 cytotox: KB-3-1 parental cell cytotoxicity. actives 1.4% (n = 400,000). Potency, µM (titrated, usually from 46.1 µM), usual class: cytotoxic. KB-3-1 viability, CellTiter-Glo ATP luminescence, 72 h; note: % is set by controls: 0 for no effect and ±100 for the full control effect; nearly all actives have a fitted effect of over 60% in size
#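 Cytotoxicity in the drug-sensitive parental line KB-3-1 was scored as loss of CellTiter-Glo luminescence following 72 h incubation with compound. Values come from curve fitting of normalized concentration-response data.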
# TSG101-PTAP inh: blocks PTAP/TSG101 interaction to inhibit HIV-1 budding; Q99816; Fluorescence polarization, FITC-PTAP peptide / Tsg101 binding; Potency, µM (doses to about 115 µM), inactives show at the highest dose activity change, negative = inhibition, usual class: inhibitors; 340,000 tested, under 10 active; AID 493005; active = well fitted inhibition curve with a large enough effect in the main read-out, with a control signal flat, not every such curve was filed as active; inconclusive = small, poorly fitted or top-dose-only effect, or effect the other way, or a change in a side signal; inactive = no such curve, though single readings can be large or run the other way; note: % of control where 0% means no effect
# Target sequence (Q99816 whole entry, looked up): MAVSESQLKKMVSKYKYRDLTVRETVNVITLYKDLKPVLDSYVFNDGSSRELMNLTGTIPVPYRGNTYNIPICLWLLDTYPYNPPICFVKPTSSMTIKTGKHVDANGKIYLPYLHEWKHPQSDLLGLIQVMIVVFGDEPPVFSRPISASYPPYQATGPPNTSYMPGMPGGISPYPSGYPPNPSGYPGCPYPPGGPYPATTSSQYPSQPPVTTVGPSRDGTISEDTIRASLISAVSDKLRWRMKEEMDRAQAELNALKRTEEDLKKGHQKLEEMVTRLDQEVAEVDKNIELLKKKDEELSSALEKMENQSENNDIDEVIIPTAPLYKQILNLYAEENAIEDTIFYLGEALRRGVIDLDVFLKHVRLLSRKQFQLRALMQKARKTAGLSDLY
#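 FP read-out: FITC-PTAP peptide, 50 nM final, binding Tsg101 binding domain, 10 uM final; 20 min, r.t.; 10 mM HEPES pH 7.5, 0.15 M NaCl, 0.01% Tween 20, 3 mM EDTA, 0.1 mM TCEP.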
# KB-V1 MDR tox: kills drug-selected multidrug resistant KB-V1 cells | KB-V1 MDR cells viability, CellTiter-Glo, 72 h | Potency, µM (top dose mostly 46.1 µM), most hits filed as cytotoxic | actives 3.4% (n = 400,000) | AID 1347076; note: % is set by controls: 0 for no effect and ±100 for the full control effect; nearly all actives have a fitted effect of over 60% in size
#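 KB-V1 MDR subline cells in DMEM (phenol-red free, 10% FBS) exposed to compounds in qHTS concentration series for 72 h at 37 degrees C. Viability read by CellTiter-Glo luminescence; concentration-effect curves fitted after normalization and correction.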
# * marks the source's active call; other numbers are inactive results; i = inactive; ? = inconclusive; nt = not tested or not shown; [ ] = remark or other dose. The list is not random: actives were taken first. Their share in the collection is about 6.8%. Unless noted, calls come from the whole dose curve; as a rule, active = well fitted curve in the direction sought with a large enough effect; inconclusive = small, poorly fitted or top-dose-only effect, or another doubt; inactive = no such curve, though single readings can be large; an effect the other way counts as inactive or inconclusive. Potency is the fitted concentration of half-maximal effect.
SMILES,PINK1 modulator,SW480 rerep,MCF10A rereplic,KB-3-1 cytotox,TSG101-PTAP inh,KB-V1 MDR tox
O=C(Nc1ccc2oc(-c3cc(Br)ccc3Cl)nc2c1)c1cc2ccccc2o1,9%,nt,nt,nt,nt,nt
CCCOc1ccc(C(=O)NC(=S)Nc2nc(C)c(C(=O)N(C)C)s2)cc1,2%[38.3 µM],-8%,0%,i,-1%,21µM*
COc1ccccc1NC(=O)CSc1nc2c(oc3ccccc32)c(=O)n1Cc1ccco1,0%,nt,nt,i,nt,i
CC(=O)c1ccc(F)c(-c2cc(C)cc3c2OC(CNC(=O)C2CCCCN2C)C3)c1 (centres undefined),1%,nt,nt,nt,nt,nt
O=C(c1cccs1)N(Cc1cccnc1)c1nc2ccc(F)cc2s1,-3%,nt,nt,nt,nt,nt
O=C(CCS(=O)(=O)c1ccccc1)Nc1ncc([N+](=O)[O-])s1,-3%,7.3µM*,4.6µM*,?,-2%,?
O=C(CNc1ccccc1)N/N=C/c1c(O)ccc2ccccc12,-1%,?,?,16µM*,-1%,i
O=C(NCc1ccc(Cl)cc1)c1ccccc1CCc1ccccc1,3%,5%,?,i,-3%,21µM*
Cc1ccc(S(=O)(=O)NCCC(c2ccccc2)c2ccco2)cc1 (centres undefined),2%,-4%,6%,i,-2%,23µM*
COc1ccccc1NC(=O)C1=C(C)Nc2nc3ccccc3n2C1c1ccccc1Cl (centres undefined),0%,nt,nt,i,nt,?
CC(=O)c1sc(N/N=C\c2cccc(Br)c2)nc1C,21%,11%,13µM*,i,-2%,?
Cc1nn(-c2nc(-c3ccc(F)cc3)cc(C(F)(F)F)n2)c(C)c1Cl,0%,nt,nt,i,nt,?
CCN(CC)S(=O)(=O)c1ccc(Oc2ccc(S(=O)(=O)N(CC)CC)cc2)cc1,-1%[38.3 µM],1%,7%,?,-1%,2.3µM*
O=C(NCC1CCC2(CCN(Cc3c[nH]c4ccccc34)CC2)O1)C1CCOCC1 (centres undefined),-1%,nt,nt,nt,nt,nt
Cc1ccc(S(=O)(=O)N2CCN(C(=O)COc3ccc(Br)cc3)CC2)cc1,0%,-1%,2%,i,-1%,16µM*
CN(CCCNC(=O)C1CCN(S(=O)(=O)c2cccc3nsnc23)CC1)Cc1ccccc1,-1%,5%,-9%,i,0%,i
C=CCN(CC=C)Cc1c(O)ccc2c1oc(=O)c1ccccc12,0%[38.3 µM],-1%,5%,i,-13%,10µM*
N#Cc1ccc(CN2CCC3(CCNCC3)CC2)cc1,-1%,nt,nt,nt,nt,nt
O=C(c1cccc(S(=O)(=O)N2CCOCC2)c1)N1CCN(c2ccc(F)cc2)CC1,3%[38.3 µM],1%,-3%,i,0%,i
Nc1c(-c2nc(-c3ccc(Cl)cc3)cs2)c2ccccn2c1C(=O)c1ccc2c(c1)OCO2,3%,nt,nt,i,nt,i
CCOC(=O)c1ccccc1NS(=O)(=O)c1ccc(N2CCCCS2(=O)=O)cc1,1%,nt,nt,i,nt,i
O=C(CO)N/N=C/c1c2ccccc2cc2ccccc12,0%,3%,25%,i,-1%,i
CC(=O)c1c(N2CCN(CCO)CC2)nc(=S)n(-c2ccccc2)c1C,-2%,-21%,-1%,i,0%,i
Oc1c(C(Nc2ccccn2)c2ccccn2)ccc2cccnc12 (centres undefined),0%,?,?,15µM*,-1%,5.8µM*
CCOC(=O)c1scc(-c2ccccc2)c1S(=O)(=O)Nc1ccc(N(C)C)cc1,3%,nt,nt,i,nt,i
SMILES,PINK1 modulator,SW480 rerep,MCF10A rereplic,KB-3-1 cytotox,TSG101-PTAP inh,KB-V1 MDR tox
CC[n+]1c(C)cc2c(sc3ccccc32)c1C,-1%,-7%,19%,2.6µM*,-5%,i
CCn1cc(C(=O)NCCc2ccc(Cl)cc2)c(=O)c2cc(S(=O)(=O)N(C)C3CCCCC3)ccc21,1%,nt,nt,i,nt,i
CCOc1ccc(C(NC(=O)CC)c2c(O)ccc3ccccc23)cc1 (centres undefined),6%,9.2µM*,?,?,-7%,i
COc1ccc(N2C(=O)C3C(C2=O)C(C(=O)c2ccc(Cl)cc2)N2CCCC32)cc1 (centres undefined),2%,8.2µM*,15µM*,i,-2%,i
CC1(C)CC(=O)N(Cc2ccccc2)C(=O)C1,2%,9.2µM*,0%,i,-2%,i
Cc1ccc(S(=O)(=O)N2[C@@H](Cc3ccccc3)CO[C@H]2CC(=O)c2cccs2)cc1,nt,nt,nt,i,nt,?
Cc1ccc(-c2nc3cnccn3c2Nc2ccc3c(c2)OCO3)cc1,5%,-1%,9%,i,-1%,?
CN(C)C(=S)N=c1ssc(=S)n1Cc1ccccc1,8%,5.2µM*,?,?,-4%,?
Cc1ccc(C)c(OC(=O)C2CSC3(C)CCC(=O)N23)c1C (centres undefined),0%,-14%,0%,16µM*,-5%,i
N#CCC(=O)Nc1nc(-c2ccc3c(c2)OCCO3)cs1,2%,?,23µM*,i,-2%,i
Cc1ccccc1NC(=O)c1cc(N)ccc1N1CCCCC1,3%[38.3 µM],-1%,2%,i,-6%,15µM*
COc1ccc(-c2nc(SCC(=O)NCCCc3ccccc3)n[nH]2)cc1,2%,nt,nt,nt,nt,nt
CCOC(=O)c1ccccc1NC(=O)COc1ccccc1-c1nnc(-c2ccccc2)o1,0%,nt,nt,?,nt,?
OCCC1CN(Cc2nc(-c3ccccc3)cs2)CCN1CCc1ccccc1 (centres undefined),2%,-6%,2.9µM*,?,-1%,i
CN(C)CC(C(=O)c1ccccc1)c1ccccc1 (centres undefined),-3%,25%,2.6µM*,?,0%,?
